Rab9 promoter act – qHTS Assay for Rab9 Promoter Activators | Potency, µM (top dose mostly 9.22 µM), hits mostly activators | 320,000 tested, 2.8% active | Huh7 Rab9 promoter-luciferase reporter, luminescence, 24 h; further: nearly all actives have a fitted effect of over 60% in size
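Huh7 cells stably carrying a Rab9 promoter-luciferase reporter, 1500 cells per well in OP-MEM I with 10% FBS, treated with compound 24 hours at 37C. Luciferase activity read by luminescence after 10 minutes with Amplite reagent.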
ELG1 DNA repair – qHTS screen for small molecules that inhibit ELG1-dependent DNA repair in human embryonic kidney (HEK293T) cells expressing luciferase-tagged ELG1; Potency, µM (titrated, usually from 46.1 µM), most hits filed as inhibitors; HEK293T ELG1-luciferase reporter, luminescence, 16 h; DNA damage induced by 5-fluorouridine; AID 504467, 2011; 330,000 tested, 2.3% active; further: nearly all actives have a fitted effect of over 55% in size
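Reporter activity after DNA damage by 5-fluorouridine is monitored. Compound-treated cells incubate 16 hr at 37 °C, then ONE-Glo is added for 30 min before luminescence reading.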
SMN2 splice up – qHTS Assay for Enhancers of SMN2 Splice Variant Expression; Potency, µM (titrated, usually from 46.1 µM), actives largely listed as activators; HEK293 SMN2-luciferase splicing reporter, luminescence, 30-36 h; 210,000 tested, 2.8% active; further: nearly all actives have a fitted effect of over 55% in size
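HEK293 cells carry an SMN2 minigene-luciferase reporter in which exon 7 inclusion puts luciferase in frame. Cells were seeded at 2000 cells/well, attached for 10-12 hours, then exposed to compounds for 30-36 hours at 37C before ONE-Glo luminescence.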
FLuc counter – qHTS profiling assay for firefly luciferase inhibitor/activator using purifed enzyme and Km concentrations of substrates (counterscreen for miR-21 project) | Luciferin 4-monooxygenase (Photinus pyralis), P08659 | purified FLuc, Km substrates, luminescence inhibition | Potency, µM (doses to about 57.5 µM), most hits filed as inhibitors | 360,000 tested, 6.9% active | AID 588342, 2011; further: nearly all actives have a fitted effect of over 55% in size
Target sequence (P08659 whole entry, looked up): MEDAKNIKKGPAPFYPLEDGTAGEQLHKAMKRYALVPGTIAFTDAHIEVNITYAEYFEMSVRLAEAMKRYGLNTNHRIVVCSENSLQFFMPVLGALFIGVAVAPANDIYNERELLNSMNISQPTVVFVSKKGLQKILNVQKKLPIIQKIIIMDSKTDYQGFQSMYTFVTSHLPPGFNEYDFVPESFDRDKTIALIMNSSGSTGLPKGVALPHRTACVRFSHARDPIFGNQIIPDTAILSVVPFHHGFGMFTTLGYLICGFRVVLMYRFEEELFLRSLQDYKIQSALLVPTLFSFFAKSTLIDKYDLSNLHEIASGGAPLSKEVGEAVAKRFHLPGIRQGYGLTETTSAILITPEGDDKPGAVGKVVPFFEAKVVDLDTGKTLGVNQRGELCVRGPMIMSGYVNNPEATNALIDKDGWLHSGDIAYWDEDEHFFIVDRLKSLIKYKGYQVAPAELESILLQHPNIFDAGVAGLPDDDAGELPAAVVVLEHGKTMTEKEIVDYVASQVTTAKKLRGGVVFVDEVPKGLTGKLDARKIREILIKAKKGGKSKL
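Purified P. pyralis luciferase (10nM final) with 10uM D-luciferin and 10uM ATP (Km levels) in 50mM Tris acetate pH 7.5, 10mM Mg acetate, 0.01% Tween-20, 0.05% BSA; qHTS 6-point titration, ~60 µM downward; luminescence read.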
NPC1 prom act – qHTS Assay for NPC1 Promoter Activators; Huh7 NPC1 promoter luciferase reporter, 24 h; Potency, µM (series often up to 9.22 µM), actives largely listed as activators; AID 485313, 2010; 320,000 tested, 2.4% active; further: nearly all actives have a fitted effect of over 60% in size
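Luminescence from an NPC1 promoter-driven luciferase reporter in stably transfected Huh7 cells was measured after 24 h compound treatment at 37 °C, followed by 10 min ambient incubation with luciferase detection reagent.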
ELG1 genotox – qHTS screen for small molecules that induce genotoxicity in human embryonic kidney (HEK293T) cells expressing luciferase-tagged ELG1 | HEK293T ELG1-luciferase reporter, luminescence, 16 h | Potency, µM (top dose mostly 46 µM), actives largely listed as activators | 330,000 tested, 1.3% active; further: nearly all actives have a fitted effect of over 60% in size
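After overnight (16 hr) compound treatment at 37 °C, ELG1-luciferase HEK293T cells were lysed with ONE-Glo; luminescence quantified 30 min later at room temperature.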
Hits are given with their value; i = inactive; ? = inconclusive; nt = no result given; [ ] = dose if it differs, or a comment. A selection: hits, their analogues and other compounds. The true share with any hit is near 9.3%. The call rests on the fitted dose curve; in most records, active means well fitted curve in the direction sought with a large enough effect; inconclusive means small, poorly fitted or top-dose-only effect, or another doubt; inactive means no such curve, though single readings can be large; an effect the other way counts as inactive or inconclusive.

SMILES	Rab9 promoter act	ELG1 DNA repair	SMN2 splice up	FLuc counter	NPC1 prom act	ELG1 genotox
CCOn1c(=O)c(-c2cccs2)[n+]([O-])c2ccccc21	i	i	i	i	i	i
C/C(=N/NC(=O)c1ccncc1)c1ccccc1Cl	nt	nt	i[9.22 µM]	nt	nt	nt
O=c1c2ccccc2nc(/C=C/c2ccccc2)n1CCc1ccccc1	i	21µM	i	i	i	i
COc1ccccc1NC(=O)/C=C/c1ccc2c(c1)OCO2	?	?	11.2µM	6.75µM	i	i
COc1ccc(O)c(C(=O)c2cnn(C(=O)c3cccc(S(=O)(=O)N(C)C)c3)c2)c1	nt	i	nt	nt	nt	i
O=C(CSc1nc2ccccc2[nH]1)N1CCCCC1	3.5µM	?	10µM	21µM	?	8.2µM
CN1C(=O)c2ccc(C(=O)NCc3ccccc3)cc2C1=O	i	i	i	i	i	i
COc1ccc(-c2cc(-c3c(O)c(OC)c4occc4c3OC)[nH]n2)cc1	i	i	i	17µM	i	i
CC(=O)NC(=O)c1cnn(-c2ccccc2)c1N	i	i	nt	i	i	i
COc1ccc(-c2nnc(SCC(=O)c3ccc[nH]3)o2)cc1	1.6µM	?	8.9µM	4.3µM	3.2µM	?
CCN(CC)S(=O)(=O)c1ccc(C(=O)NCCN2C(=O)S/C(=C\c3cccnc3)C2=O)cc1	i	15µM	i	i	i	i
CN(CCOc1ccccc1)C(=O)c1ccc2c(c1)OCO2	?	?	nt	?	i	i
Fc1ccc(COc2ccc3ccccc3c2CNc2nn[nH]n2)cc1	i	?	i	i	i	i
COc1cc2c(cc1OC)C(C)N(C(=O)/C=C/c1cc(OC)c(OC)c(OC)c1)CC2 (centres undefined)	i	18µM	nt	i	i	i
CN(C)c1ccc(C(=S)Nc2ccccc2)cc1	1µM	?	i	1.5µM	2.8µM	?
CC(=O)Nc1cccc(NC(=O)CSc2nnc(NC(=O)c3ccco3)s2)c1	i	?	nt	19µM	i	i
O=C(O)c1ccc(N/N=C/c2c(F)cccc2Cl)cc1	1.3µM	?	nt	0.3µM	?	0.29µM
Cc1ccnc(NC(=O)Cc2ccc(F)cc2)n1	i	i	nt	i	i	i
O=C(Nc1cccc(-c2ccc(N3CCCCC3)nn2)c1)c1ccco1	2.8µM	?	nt	0.38µM	4µM	1.6µM
COc1ccccc1Cn1nnc2c(=O)[nH]c(C3CCN(C(=O)c4ccc(C)cc4)CC3)nc21	i	23µM	i	i	i	i
Cc1ccccc1NC(=O)c1cc2ccccc2o1	?	?	nt	8.5µM	4µM	7.3µM
O=C(CCc1ccccc1)NCc1ccc2c(c1)OCO2	i	i	nt	i	i	i
Cc1ccc(C(=O)N2CCN(c3ncccn3)CC2)cc1	i	i	nt	i	i	i
O=C(O)CCc1nc(-c2ccccc2Cl)no1	i	i	i	i	i	i
N#CCSc1ccc(S(=O)(=O)N2CCOCC2)cn1	nt	i	nt	nt	nt	i
SMILES	Rab9 promoter act	ELG1 DNA repair	SMN2 splice up	FLuc counter	NPC1 prom act	ELG1 genotox
COc1cccc(/C=N/Nc2snc(SC)c2C#N)c1O	i	?	i	4.8µM	i	i
COCc1cc(=O)n2[nH]c(-c3ccc(C)cc3)cc2n1	i	?	i	12µM	i	15µM
Cc1sc2ncnc(N/N=C/c3cccc(O)c3)c2c1C	i	?	?	11µM	i	?
CCN1C(=O)/C(=C/C2=Cc3ccccc3OC2C)SC1=S (centres undefined)	i	i	nt	13µM	i	i
O=C(Nc1nccs1)c1ncc(Cl)c(Cl)c1Cl	i	?	nt	13µM	i	i
O=C1C(Oc2ccc(Cl)cc2)C(c2ccc3c(c2)OCO3)N1CC1CCCO1 (centres undefined)	i	?	nt	i	i	i
CC(C)c1ccc(C(CC(=O)O)N2Cc3ccccc3C2=O)cc1 (centres undefined)	i	i	nt	i	i	i
CCCCOc1ccc(-c2cnc3ccccc3n2)cc1	0.447µM	?	1.41µM	0.426µM	0.398µM	?
Cc1ccc(NC(=S)NC2CCCC2)cc1C	?	?	?	?	i	i
O=C(/C=C/c1cccs1)Nc1ccc([N+](=O)[O-])cc1	?	i	?	?	i	i
COc1ccc(S(=O)(=O)N/N=C(/C)c2cccc(NC(=O)c3ccccc3Cl)c2)cc1	i	i	i	27µM	i	i
Clc1ccc(-c2nc3ccccc3nc2-c2ccccc2)cc1	i	i	i	i	i	i
O=C(Nc1cccc(-c2nc3ccccc3s2)c1)c1cccs1	i	?	?	13.5µM	i	i
Cc1ccc2nc(C)c(C(=O)N/N=C/c3ccccc3[N+](=O)[O-])cc2c1	i	i	i	6.75µM	i	i
Cn1nccc1C(=O)Nc1ccc2c(c1)OCCO2	1.6µM	?	nt	12µM	3.2µM	?
COc1ccc(-c2cc(C(F)F)n3ncc(C(=O)N4CCN(C)CC4)c3n2)cc1	i	7.31µM	i	i	i	i
COC(=O)c1[nH]c2ccc(C)cc2c1NC(=O)CN1CCN(C(=O)c2ccccc2)CC1	i	20.6µM	i	i	i	i
O=C(N/N=C\c1cc([N+](=O)[O-])ccc1N1CCOCC1)c1ccccn1	i	i	i	i	i	i
CCSc1nnc2c(n1)[nH]c1c(C)cccc12	5.6µM	i	i	12µM	i	?
CCn1c2c(c(=O)n3ncc(C(=O)Nc4ccc(F)cc4Cl)c13)CN(Cc1ccc(OC)cc1)CC2	nt	nt	nt	i	nt	nt
O=C(/C=C/c1ccc2c(c1)OCO2)NC1CCCC1	i	?	nt	15.1µM	i	i
COc1cccc2cc(C(=O)OCc3ccccc3)c(=O)oc12	i	i	nt	6µM	i	i
O=C1C2C3C=CC(C4CC34)C2C(=O)N1c1ccc2c(c1)OCO2 (centres undefined)	i	i	i	21µM	i	i
Cc1cccc(NC(=O)C2C3C=CC(O3)C2C(=O)O)c1 (centres undefined)	i	i	nt	i	i	i
Cc1ccc(SCc2cc(=O)n3ccsc3n2)c(C)c1	3.2µM	?	13µM	15µM	?	?
COCCNC(=O)COC(=O)c1cc(-c2ccc(OC)cc2)nc2ccccc12	i	?	?	10.7µM	i	i
O=C(Nc1nc(-c2ccccc2)cs1)C1CCCCN1S(=O)(=O)c1ccccc1 (centres undefined)	i	?	i	i	i	i
Cc1ccccc1Nc1c(-c2ccsc2)nc2c(C)cccn12	nt	nt	12.6µM	?	nt	nt
CC1CCc2c(C(=O)Nc3ccc(N4CCOCC4)cc3)csc2C1 (centres undefined)	i	i	nt	?	i	i

Screens from PubChem.
